{
  "source": "PubChem BioAssay AID1347142",
  "about": "(National Center for Advancing Translational Sciences (NCATS), 2019)",
  "note": "Records with an inconclusive call do not appear. Entries that show only a call come without a potency. Calls of active or inactive are those of the source. The call rests on the fitted dose curve; in most records, active means well fitted inhibition curve with a large enough effect; inconclusive means small, poorly fitted or top-dose-only effect; inactive means no such curve, though single readings can be large or run the other way. Further: nearly all actives have a fitted effect of over 80% in size. Potency means the concentration at half of the fitted maximal effect.",
  "data": [
    {"biological_target": "N-terminal Xaa-Pro-Lys N-methyltransferase 1 (Homo sapiens) (UniProt Q9BV86)", "sequence (Q9BV86 whole entry, looked up)": "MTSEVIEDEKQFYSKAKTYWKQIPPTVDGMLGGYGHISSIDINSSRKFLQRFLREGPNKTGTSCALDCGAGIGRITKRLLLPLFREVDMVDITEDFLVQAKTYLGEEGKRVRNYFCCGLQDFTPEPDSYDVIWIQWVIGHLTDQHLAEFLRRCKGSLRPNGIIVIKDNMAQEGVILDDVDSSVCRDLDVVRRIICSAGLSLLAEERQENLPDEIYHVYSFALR", "experiment": "qHTS Assay for Inhibitors of N-terminal methyltransferase 1 (NTMT1): ThioGlo3 Assay Confirmatory Screen, Round 1.", "conditions": "NTMT1 SAHH-coupled ThioGlo3 fluorescence, 30 min; series mostly up to 56.8 µM", "procedure,_shortened": "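Human NTMT1 at 125 nM was preincubated 1 min at room temperature with compounds at various concentrations or 1 uM RCC1-6 control. Substrate mix (100 uM SAM, 10 uM SAHH, 15 uM ThioGlo3) was added, and fluorescence (Ex 340/Em 450 nm) was read at start and after 30 min, normalized to background.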", "values": [
      {"compound": "COc1cc2nc(N3CCCCC3)nc(NC3CC3)c2cc1OC", "Potency": "24.1 µM (active)"},
      {"compound": "COc1cc2c(NC3CCN(C(C)C)CC3)nc(N3CCCN(C)CC3)nc2cc1OCCOCCN(C)C", "Potency": "24.1 µM (active)"},
      {"compound": "COc1cc2nc(N3CCCN(C)CC3)nc(NC3CCCCC3)c2cc1OC", "Potency": "27.1 µM (active)"},
      {"compound": "OC[C@H]1O[C@H](n2cnc3c(NC4CCCC4)nc(Cl)nc32)[C@@H](O)[C@@H]1O", "Potency": "inactive"},
      {"compound": "C[C@@H](Cc1ccccc1)Nc1ncnc2c1ncn2[C@@H]1O[C@H](CO)[C@@H](O)[C@H]1O", "Potency": "inactive"},
      {"compound": "COc1cc2c(NC3CCN(C(C)C)CC3)nc(N3CCCN(C)CC3)nc2cc1OCCCN1CCCC1", "Potency": "24.1 µM (active)"},
      {"compound": "COc1cc2c(NC3CCN(C(C)C)CC3)nc(N3CCCCCC3)nc2cc1OCCCN1CCCC1", "Potency": "21.5 µM (active)"},
      {"compound": "COc1cc2nc(N3CCOCC3)nc(NC3CCN(Cc4ccccc4)CC3)c2cc1OC", "Potency": "27.1 µM (active)"},
      {"compound": "Nc1ncnc2c1ncn2[C@@H]1O[C@H](COP(=O)(O)OP(=O)(O)OP(=O)(O)O)[C@@H](O)[C@H]1O", "Potency": "inactive"},
      {"compound": "Nc1ncnc2c1ncn2[C@@H]1O[C@H](COP(=O)(O)OP(=O)(O)OP(=O)(O)OP(=O)(O)OC[C@@H]2O[C@H](n3cnc4c(N)ncnc43)[C@@H](O)C2O)C(O)[C@H]1O", "note": "(stereo partly specified)", "Potency": "inactive"},
      {"compound": "Cn1cnc2c(ncn2[C@@H]2O[C@H](CO)[C@@H](O)[C@H]2O)c1=N", "Potency": "inactive"},
      {"compound": "COc1cc2c(NC3CCN(C(C)C)CC3)nc(N3CCC(N4CCCC4)CC3)nc2cc1OCCCN1CCCCC1", "Potency": "24.1 µM (active)"},
      {"compound": "COc1cc2c(NC3CCN(CC4CCCCC4)CC3)nc(N3CCCN(C(C)C)CC3)nc2cc1OCCCN1CCCCC1", "Potency": "24.1 µM (active)"},
      {"compound": "Nc1ncnc2c1ncn2[C@@H]1O[C@@H](CO)[C@H](O)[C@H]1O", "Potency": "inactive"},
      {"compound": "Nc1ncnc2c1nc(Br)n2C1OC(CO)C(O)C1O", "note": "(stereo unspecified)", "Potency": "inactive"},
      {"compound": "Nc1nc(Nc2ccccc2)nc2c1ncn2[C@@H]1O[C@@H](CO)[C@H](O)[C@H]1O", "Potency": "inactive"},
      {"compound": "COc1cc2c(NC3CCN(C)CC3)nc(N3CCCN(C)CC3)nc2cc1OCCN(C)CCN(C)C", "Potency": "27.1 µM (active)"},
      {"compound": "COc1cc2c(NC3CCN(CC4CCCCC4)CC3)nc(N3CCCCC3)nc2cc1OCCOCCN(C)C", "Potency": "24.1 µM (active)"},
      {"compound": "CC(C)N(C[C@H]1O[C@@H](n2cnc3c(N)ncnc32)[C@H](O)[C@@H]1O)C1CC(CCc2nc3ccc(C(C)(C)C)cc3[nH]2)C1", "note": "(stereo partly specified)", "Potency": "inactive"},
      {"compound": "Nc1ncnc2c1ncn2C1C[C@H](O)[C@@H](CO)O1", "note": "(stereo partly specified)", "Potency": "inactive"},
      {"compound": "CCN1CCCN(c2nc(NC3CCN(C(C)C)CC3)c3cc(OC)c(OCCCN4CCCC4)cc3n2)CC1", "Potency": "24.1 µM (active)"},
      {"compound": "COc1cc2c(NC3CCN(C(C)C)CC3)nc(N3CCCCC3)nc2cc1OCCCN1CCCCC1", "Potency": "21.5 µM (active)"},
      {"compound": "Nc1ncnc2c1ncn2C1OC(COP(=O)(O)O)C(O)C1O", "note": "(stereo unspecified)", "Potency": "inactive"},
      {"compound": "CNc1ncnc2c1ncn2[C@H]1C[C@H](O)[C@@H](CO)O1", "Potency": "inactive"},
      {"compound": "OC[C@H]1O[C@@H](n2cnc3c(NCc4ccccc4)ncnc32)[C@H](O)[C@@H]1O", "Potency": "inactive"},
      {"compound": "OC[C@@H]1O[C@H](n2cnc3c(SCc4ccccc4)ncnc32)[C@H](O)[C@H]1O", "Potency": "inactive"},
      {"compound": "COc1cc2nc(NC3CCN(Cc4ccccc4)CC3)nc(N3CCCN(C)CC3)c2cc1OC", "Potency": "24.1 µM (active)"},
      {"compound": "Cc1ccccc1CNc1ncnc2c1ncn2[C@@H]1O[C@H](CO)[C@@H](O)[C@H]1O", "Potency": "27.1 µM (active)"},
      {"compound": "Nc1ncnc2c1[nH]c(=O)n2C1CC(O)C(CO)O1", "note": "(stereo unspecified)", "Potency": "inactive"},
      {"compound": "COc1cc2nc(N3CCCN(C)CC3)nc(N3CCN(C)CC3)c2cc1OC", "Potency": "8.57 µM (active)"},
      {"compound": "CCN(CC)c1nc(NC2CCN(C)CC2)c2cc(OC)c(OC)cc2n1", "Potency": "27.1 µM (active)"},
      {"compound": "C[C@H](Cc1ccccc1)Nc1ncnc2c1ncn2[C@@H]1O[C@H](CO)C(O)[C@H]1O", "note": "(stereo partly specified)", "Potency": "inactive"},
      {"compound": "COc1cc2c(NC3CCN(CC4CCCCC4)CC3)nc(N3CCCCC3)nc2cc1OCCCN1CCCCC1", "Potency": "17.1 µM (active)"},
      {"compound": "CNCCCOc1cc2nc(N3CCCN(C)CC3)nc(NC3CCN(C)CC3)c2cc1OC", "Potency": "24.1 µM (active)"},
      {"compound": "CNC(=O)[C@H]1O[C@@H](n2cnc3c(NCc4ccc(N)cc4)ncnc32)[C@H](O)[C@@H]1O", "Potency": "inactive"},
      {"compound": "C=C1O[C@@](CO)(n2cnc3c(N)ncnc32)[C@H](O)[C@@H]1O", "Potency": "inactive"}
    ]}
  ]
}
